Bioassay records from PubChem BioAssay.
GalR3 antagonist: GalR3 antagonists in HEK293 cells, primary screen, cell-based, fluorescence readout | HEK293 GalR3-CNG cAMP membrane potential fluorescence; galR3 body fused to GalR1 C-terminus | inhibition, % at 3 µM | hit rate 0.44% among 360,000 | AID 651719, 2012;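 active = inhibition above the screen-wide average plus 3 SD, cut at about 13% in these data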;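 note: forskolin and galanin both at EC90 stimulate the cells; cAMP rise reported by CNG channel membrane potential dye signal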
Target sequence (O60755 1-299 limits assumed): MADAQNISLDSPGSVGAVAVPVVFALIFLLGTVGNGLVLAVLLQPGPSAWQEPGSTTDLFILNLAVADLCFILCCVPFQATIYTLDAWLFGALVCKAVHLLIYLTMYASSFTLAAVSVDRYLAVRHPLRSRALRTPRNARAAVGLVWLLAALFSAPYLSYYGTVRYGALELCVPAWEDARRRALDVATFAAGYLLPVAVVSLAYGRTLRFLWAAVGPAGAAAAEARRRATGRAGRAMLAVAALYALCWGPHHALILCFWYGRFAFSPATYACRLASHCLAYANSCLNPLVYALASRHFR
COUP-TFII inh: NR2F2 transcriptional activity inhibitors, primary screen, cell-based, luciferase reporter, HEK293T, luminescence | COUP transcription factor 2 (Homo sapiens), P24468 | HEK293T NGFI-A luciferase reporter | inhibition, % at 8.6 µM | hit rate 0.7% among 370,000;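 active = inhibition above a per-plate cutoff, mean inhibition of test wells between control levels plus 3 SD, cut at about 38% in these data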;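 note: cells cotransfected with COUP-TFII expression vector driving the NGFI-A reporter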
Target sequence (P24468 whole entry, looked up): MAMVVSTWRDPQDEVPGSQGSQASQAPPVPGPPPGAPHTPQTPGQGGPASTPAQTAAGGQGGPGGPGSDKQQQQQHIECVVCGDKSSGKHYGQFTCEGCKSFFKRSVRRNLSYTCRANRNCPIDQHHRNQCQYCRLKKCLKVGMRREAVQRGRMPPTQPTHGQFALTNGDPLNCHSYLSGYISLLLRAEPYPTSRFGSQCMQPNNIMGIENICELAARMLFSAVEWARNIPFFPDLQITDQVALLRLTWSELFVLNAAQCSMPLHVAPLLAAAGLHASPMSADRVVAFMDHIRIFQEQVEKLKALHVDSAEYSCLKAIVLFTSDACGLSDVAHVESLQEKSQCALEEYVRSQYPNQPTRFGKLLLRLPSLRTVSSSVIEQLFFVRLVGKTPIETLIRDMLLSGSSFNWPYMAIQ
Gli-Sufu antag: Gli-Sufu pathway antagonists, primary screen, luciferase luminescence, Sufu-KO-LIGHT cells, uHTS | Sufu-KO-LIGHT fibroblasts, Gli luciferase reporter luminescence | hit rate 0.74% among 340,000 | inhibition, % at 5 µM | AID 588413, 2011;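 active = inhibition above about 55%, limit read from the data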
aDG glyco act: activators of alpha-DG glycosylation, primary screen, uHTS, Pro5-aDG cells, AlphaScreen; alpha-DG glycosylation AlphaScreen (IIH6); 0% Pro5, 100% B10-LARGE cell signal; activation, % at 10 µM; hit rate 0.22% among 360,000; AID 624168, 2012;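 active = activation of at least 8% versus controls, or a plate z-score of at least 8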;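 note: Pro5 are CHO cells carrying HIG-tagged alpha-DG that lacks glycosylation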
Env fusion inh: inhibitors of HIV-1 Env-driven cell-cell fusion, primary screen, HeLa-JRFL effector, CEM21 target cells, luciferase; inhibition, % at 12.3 µM; hit rate 1.1% among 360,000; AID 651610, 2012;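 active = mean replicate inhibition score of at least 50 and every replicate individually at or above 50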
Gli antag conf: Gli-SUFU pathway antagonists, confirmation, single concentration, luciferase luminescence, Sufu-KO-LIGHT cells | AID 602428, 2012 | Gli luciferase reporter | shares compounds with Gli-Sufu antag | hit rate 40% among 2,500 | inhibition, % at 5 µM;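 active = mean inhibition at 5 µM reaching about 45%, limit read from the data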
Gli cytotox: cytotoxicity in Sufu-KO-LIGHT cells, confirmation, cytotoxicity control for Gli-SUFU antagonist project, cell-based, ATP luminescence, single concentration; shares compounds with Gli-Sufu antag; AID 651994, 2013; hit rate 32% among 2,500; cytotoxicity, % at 5 µM;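 active = mean cytotoxicity at 5 µM above about 25%, limit read from the data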;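 note: cells exposed to compound overnight for roughly 16 to 18 hours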
Wnt3a cs: Wnt3a reporter signal inhibition, confirmation, counter-screen for Gli-SUFU antagonist project, Wnt-LIGHT cells, luminescence, single concentration | shares compounds with Gli-Sufu antag | Wnt3a-driven luciferase reporter | inhibition, % at 6.25 µM | hit rate 20% among 2,500;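 active = mean inhibition above about 25%, limit read from the data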
Each line names hits and unclear results; the compound was inactive in the other large screens (follow-up assays come after a bar, where shown). Only some compounds are listed: those with a hit (about 2.1% of all), similar ones and a draw of the others.

O=C(COc1ccc2c3c(c(=O)oc2c1)CCCC3)NCCCN1CCOCC1	Gli-Sufu antag 94 | Gli antag conf inactive | Gli cytotox inactive | Wnt3a cs inactive
CCCC(C)C(=O)Nc1ccccc1C(=O)OCC (stereo not given)	Gli-Sufu antag 100 (no result: Env fusion inh) | Gli antag conf inactive | Gli cytotox inactive | Wnt3a cs inactive
O=C(O)c1ccc(N2C(=O)C3C4c5ccccc5C(Br)(c5ccccc54)C3C2=O)cc1 (stereo not given)	Gli-Sufu antag 66 | Gli antag conf inactive | Gli cytotox inactive | Wnt3a cs inactive
COc1ccc(CN(C)C[C@H]2OCCCC[C@@H](C)Oc3ccc(N(C)C)cc3C(=O)N([C@H](C)CO)C[C@H]2C)cc1	none (no result: GalR3 antagonist, COUP-TFII inh, Gli-Sufu antag, aDG glyco act)
CCn1cc(C(=O)NCCN(C)CCc2ccccc2)c(=O)c2cc(S(=O)(=O)N(C)C)ccc21	Gli-Sufu antag 69 | Gli antag conf inactive | Gli cytotox inactive | Wnt3a cs inactive
CO[C@@H]1CN(C)C(=O)c2ccc(NS(=O)(=O)c3ccccc3C)cc2OC[C@H](C)N(C)C[C@H]1C	none (no result: GalR3 antagonist, COUP-TFII inh, Gli-Sufu antag, aDG glyco act)
CC(C)(C)CC(=O)Nc1cc(S(=O)(=O)N2CCCCCC2)ccc1Cl	Gli-Sufu antag 60 | Gli antag conf inactive | Gli cytotox inactive | Wnt3a cs inactive
COc1ccccc1CNC(=O)C(=O)NCCC1CCCCN1S(=O)(=O)c1ccc(C)cc1 (stereo not given)	none | Gli antag conf inactive | Gli cytotox inactive | Wnt3a cs inactive
Cc1ccc(OCCOC(=O)c2cc(S(=O)(=O)N3CCCCC3)ccc2N2CCOCC2)cc1	Gli-Sufu antag 55.5 (no result: Env fusion inh) | Gli antag conf 65.5 | Gli cytotox 27.8 | Wnt3a cs inactive
Cc1cccc(N2CN(Cc3cccnc3)CNC2=S)c1C	Gli-Sufu antag 55 | Gli antag conf inactive | Gli cytotox inactive | Wnt3a cs inactive
Cc1ccc(S(=O)(=O)c2nc(S(=O)(=O)c3ccc(C)cc3)c(N3CCN(CCO)CC3)s2)cc1	Gli-Sufu antag 55 | Gli antag conf inactive | Gli cytotox inactive | Wnt3a cs 62
CC(C)(C)c1ccc(C(=O)NCCCN2CCN(CCCNC(=O)c3ccc(C(C)(C)C)cc3)CC2)cc1	Gli-Sufu antag 71.7 | Gli antag conf inactive | Gli cytotox inactive | Wnt3a cs inactive
C[C@@H]1CN([C@H](C)CO)C(=O)c2cccc(NC(=O)c3ccncc3)c2O[C@@H]1CN(C)C(=O)NC1CCCCC1	none (no result: GalR3 antagonist, COUP-TFII inh, Gli-Sufu antag, aDG glyco act)
Cc1ccc(CNc2nc(-c3cccs3)nc3ccccc23)cc1	none | Gli antag conf inactive | Gli cytotox inactive | Wnt3a cs inactive
CCOc1ccc([N+](=O)[O-])cc1CNC1CCCCCCC1	none | Gli antag conf inactive | Gli cytotox inactive | Wnt3a cs inactive
CCOC(=O)c1cc(CC)sc1NC(=O)c1cc(OCC)c(OCC)c(OCC)c1	Gli-Sufu antag 99 (no result: Env fusion inh) | Gli antag conf inactive | Gli cytotox inactive | Wnt3a cs inactive
CN(C)c1ccc(-c2n(C)c3ccccc3[n+]2C)cc1	Gli-Sufu antag 80 (no result: Env fusion inh) | Gli antag conf 82 | Gli cytotox 36 | Wnt3a cs 27
Cc1noc(C)c1S(=O)(=O)Nc1ccc2c(c1)C(=O)N([C@@H](C)CO)C[C@@H](C)[C@H](CN(C)S(=O)(=O)c1c(C)noc1C)OCCCC[C@@H](C)O2	none (no result: GalR3 antagonist, COUP-TFII inh, Gli-Sufu antag, aDG glyco act)
Cc1cnccc1CN(C)Cc1nc(Cc2ccccc2Cl)no1	Gli-Sufu antag 55.2 | Gli antag conf inactive | Gli cytotox inactive | Wnt3a cs inactive
Cc1cc(-c2nnc(SCC(=O)Nc3ccccc3C(F)(F)F)o2)c(C)n1-c1ccccc1	Gli-Sufu antag 57 (no result: Env fusion inh) | Gli antag conf 67 | Gli cytotox inactive | Wnt3a cs 64
Cc1ccc(NC(=O)N2CCc3ccccc32)cc1	none
O=C(C[C@H]1C[C@H]2c3cc(NC(=O)NC4CCCCC4)ccc3O[C@H]2[C@@H](CO)O1)NCc1cccnc1	none (no result: GalR3 antagonist, COUP-TFII inh, Gli-Sufu antag, aDG glyco act)
CNC(=S)N/N=C(\C)c1ccc(N2CCOCC2)cc1	Gli-Sufu antag 68 | Gli antag conf inactive | Gli cytotox inactive | Wnt3a cs inactive
CN1C(=O)c2cc(NC(=O)NCc3ccccc3)ccc2OC[C@H]2O[C@H](CC(=O)O)CC[C@H]21	none (no result: GalR3 antagonist, COUP-TFII inh, Gli-Sufu antag, aDG glyco act)
Cc1cc(C)c(C(N)=O)c(SCC(=O)c2cc(C)n(-c3cc(C)on3)c2C)n1	none (no result: Env fusion inh) | Gli antag conf 60 | Gli cytotox 33 | Wnt3a cs inactive
CO[C@H](CN(C)S(=O)(=O)c1ccc(F)cc1)[C@H](C)CN(C(=O)Nc1ccccc1F)[C@H](C)CO	none (no result: GalR3 antagonist, COUP-TFII inh, Gli-Sufu antag, aDG glyco act)
Cc1cc(N2CCN(c3nc(-c4ccc([N+](=O)[O-])cc4)cs3)CC2)c2ccccc2n1	Gli-Sufu antag 63.1 | Gli antag conf inactive | Gli cytotox inactive | Wnt3a cs inactive
CCOc1ccc(NS(=O)(=O)c2ccc3c(c2)N(C(C)=O)CC3)cc1	none
COCCOC(=O)c1[nH]c2c(c1C)C(=O)CC(c1cc(OC)c(OC)c(OC)c1)C2 (stereo not given)	none
COc1cc(NC(=S)NCCN2CCOCC2)cc(OC)c1OC	none | Gli antag conf inactive | Gli cytotox inactive | Wnt3a cs inactive
CN1C(=O)c2cc(NC(=O)Nc3ccccc3Cl)ccc2OC[C@@H]2O[C@@H](CC(=O)O)CC[C@H]21	none (no result: GalR3 antagonist, COUP-TFII inh, Gli-Sufu antag, aDG glyco act)
CCC(=O)N1CCc2cc(OC)c(OC)cc2C1COc1ccccc1OC (stereo not given)	none
COc1ccccc1NCC(=O)n1nc(C)cc1C	none | Gli antag conf inactive | Gli cytotox inactive | Wnt3a cs inactive
Cn1c(-c2ccccn2)[n+](C)c2ccccc21	none
N#C/C(=C\c1ccc(F)cc1)c1n[nH]c(Cn2cncn2)n1	none (no result: Env fusion inh)
OC(CN1CCN(c2cccc(Cl)c2)CC1)c1ccc(F)cc1 (stereo not given)	Gli-Sufu antag 69 | Gli antag conf inactive | Gli cytotox inactive | Wnt3a cs inactive
O=C1CCCC(O)=C1C=NCc1ccccc1	Gli-Sufu antag 58 | Gli antag conf inactive | Gli cytotox inactive | Wnt3a cs inactive
CCN(CC(=O)NCc1cccs1)C(=O)/C=C/c1cc(Br)ccc1OC(F)F	none (no result: Env fusion inh) | Gli antag conf inactive | Gli cytotox inactive | Wnt3a cs inactive
CCC[C@@H](CN1CCC[C@H]1CN1C(N)=NC[C@@H]1Cc1ccccc1)N1C[C@@H](Cc2ccccc2)N(CCCC2CCCC2)C1=N	none (no result: GalR3 antagonist, COUP-TFII inh, Env fusion inh)
CC(=O)N(C)C[C@@H]1Oc2ncc(C#CC3(O)CCCC3)cc2C(=O)N([C@@H](C)CO)C[C@H]1C	none (no result: GalR3 antagonist, COUP-TFII inh, Gli-Sufu antag, aDG glyco act)
Cc1cc(C)c(/C=N/NC(=O)c2nnn(-c3nonc3N)c2COc2ccc(F)cc2)c(C)c1	none | Gli antag conf inactive | Gli cytotox inactive | Wnt3a cs inactive
COc1cc(CCNC(=O)c2ccccc2NC(=O)C2=C(C)OCCS2)cc(OC)c1OC	Gli-Sufu antag 98.8 | Gli antag conf inactive | Gli cytotox inactive | Wnt3a cs inactive
